Bioassay records deposited in PubChem by several laboratories.
This is a sample that favours compounds with a hit; in the whole collection about 5.4% have one here.
AHR activator: activators of human aryl hydrocarbon receptor | AHR-responsive luciferase reporter cells, luminescence | activation, % at 5 µM | 320,000 compounds, 2.5% hits; in the data active = activation above about 47%;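 note: 0% = vehicle wells and 100% = reference agonist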
NR0B1 inh: NR0B1 (DAX1) inhibition. HEK293 Gal4-DAX1 luciferase reporter, luminescence. inhibition, % at 6.75 µM. 340,000 compounds, 0.99% hits. AID 504766;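 active = inhibition above the mean over all tested compounds plus 3 SD, cut at about 4.2% in these data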;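 note: 0% = DAX1-transfected cells with DMSO and 100% = empty-vector control cells with DMSO; inhibition shows as a rise in luminescence from relieved DAX1 repression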
HSF1 activator: increases HSF-1 driven luciferase reporter signal. 300,000 compounds, 1.7% hits. NIH3T3-HGL HSF-1 luciferase reporter, MG132, 8 h; 100% = twice DMSO control signal. activation, % at 9 µM;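 active = mean replicate activation of at least 50% with a set share of replicates each reaching 50%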;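 note: 0% = median of the neutral control wells and 100% = twice that signal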
GAA850 FXN act: activators of GAA850 frataxin (FXN) promoter; HEK293 lucGAA850 FXN promoter luciferase reporter, 24 h; percent of 10 µM SAHA response; activation, % at 6 µM; 360,000 compounds, 0.56% hits;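 active = activation above the average of all compounds screened plus 3 SD, cutoff fixed separately per campaign, cut at about 7.5% in these data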;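 note: 0% = DMSO wells and 100% = 10 µM SAHA wells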
HSF1 inhib: HSF1 inhibition. NIH3T3-HGL HSE-luciferase, MG132-induced, luminescence 8 h; hits give low values. 300,000 compounds, 0.77% hits. AID 2098. activity change, negative = inhibition, % at 7.5 µM (by protocol);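 active = more than half of replicate wells show activity change below -50%, luminescence cut by over half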;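 note: luciferase reports HSF-1 transcriptional activity via heat shock element; 0% = median of DMSO wells and -100% = zero luminescence signal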
* = called active by the depositor; . = no result given.

SMILES	AHR activator	NR0B1 inh	HSF1 activator	GAA850 FXN act	HSF1 inhib
COc1ccc(C2c3c(nc[nH]c3=O)Oc3nc[nH]c(=O)c32)cc1	1.2	-0.7	-9.2	1.5	-5.0
COc1ccc(-c2nsc3c(N4CCCC4)ncnc23)cc1	-0.7	1.5	-51.0	-0.4	-55.0*
O=C(O)c1ccc(N=Nc2c(O)[nH]c3ccc(Br)cc23)cc1	13.8	3.4	-21.8	3.9	-21.0
COc1cc(OCc2ccc(C)cc2)ccc1CNC[C@H]1O[C@@H](n2cnc(C(N)=O)n2)[C@H](O)[C@@H]1O	.	-1.1	.	1.8	.
CCOc1ccc(S(=O)(=O)c2c(C(=O)c3ccccc3)cnc3cc4c(cc23)OCCO4)cc1	0.2	-1.0	68.0*	-0.5	32.5
Cc1ccc(NC(=O)CN(C)Cc2c(O)ccc3ccccc23)cc1	13.2	.	-3.8	.	3.7
C=CCN1C=CC(=CC=C(C#N)C#N)C=C1	1.6	4.5*	-3.0	3.6	3.3
Cc1ccc(CN(C(=O)COc2cccc(C)c2C)C2CCS(=O)(=O)C2)o1 (stereo not given)	-2.7	0.3	23.4	-2.5	12.8
CCOC(=O)c1c(NC(=O)c2ccco2)n(C2CCCCC2)c2nc3ccccc3nc12	3.9	2.3	78.3*	-1.0	50.2
Cc1ccc2nc(SC(C(=O)Nc3ccc(F)cc3)c3ccccc3)[nH]c2c1 (stereo not given)	78.9*	0.0	46.9	-7.2	0.7
O=C(/C=C/c1ccc([N+](=O)[O-])cc1)Nc1cccnc1	4.6	3.1	54.1*	4.4	21.0
Cc1cc(Cl)ccc1OCC(=O)NCc1ccncc1	0.8	1.3	24.7	2.6	3.8
CN1C(=O)/C(=C/c2cn(CC(=O)NCc3ccco3)c3ccccc23)NC1=S	58.4*	.	16.8	.	1.1
c1ccc(-c2nc(-c3ccccn3)no2)cc1	10.6	-3.5	10.9	-4.5	10.7
CCN(CC(=O)c1c(N)n(C)c(=O)n(C)c1=O)c1cccc2ccccc12	50.0*	-0.3	85.2*	-2.5	61.8
COc1cc(C(=O)N/C(=C\c2cn(S(=O)(=O)N(C)C)c3ccccc23)C(=O)NCCCO)cc(OC)c1OC	-1.4	0.8	13.1	-2.2	2.4
Cc1cc(C)nc(NC(=O)CSc2nn(-c3ccccc3)c(=S)s2)n1	1.6	9.1*	6.8	-1.4	2.8
CCN(CC)CCNC(=O)c1cc2c(s1)-c1ccccc1SC2	4.2	-0.4	2.9	1.1	-4.1
COc1cc2c(cc1OC)C(c1ccc(C(F)(F)F)cc1)CC(=O)N2 (stereo not given)	54.2*	1.6	14.8	3.4	13.7
O=C(Nc1ccccc1)c1cccc(S(=O)(=O)Nc2ccccn2)c1	2.7	0.7	-10.8	0.2	-2.5
O=[N+]([O-])c1ccc2oc(/C=C/c3ccc(O)cc3)nc2c1	.	2.0	.	3.2	.
Cc1ccc2nc3c(cc(C#N)c(=N)n3Cc3cccnc3)c(=O)n2c1	6.8	.	4.7	.	-4.5
O=C(O)CCCNC(=O)c1ccccn1	-0.3	-0.1	-11.2	1.5	-8.7
Cc1ccc(CSc2nnc(SCC(=O)N/N=C/c3c(C)nn(-c4ccccc4)c3C)s2)cc1	8.8	-0.5	65.1*	1.8	55.9
Cc1ccc(N=C2C(=O)Nc3ccccc32)cc1	4.0	2.3	15.3	-0.8	-4.0
SMILES	AHR activator	NR0B1 inh	HSF1 activator	GAA850 FXN act	HSF1 inhib
Cc1cccc(NC2(C(F)(F)F)N=C(c3ccccc3)NC2=O)n1 (stereo not given)	-3.1	-0.6	-64.4	-1.9	-57.0*
COc1ccc(-c2nc(N/N=C(\C)c3ccc(O)cc3)c3ccccc3n2)cc1	49.1*	-1.2	23.6	4.5	13.1
O=C1CN(C(=O)CSc2nncs2)c2ccccc2N1	-0.4	0.9	17.5	1.3	2.1
Cc1ccc(/C=N/n2c(C)nnc2C)o1	-4.7	4.3*	18.0	-0.8	-6.9
COc1ccc(NC(=O)Nc2ccc(O)c3ccccc23)cc1	75.2*	.	-47.6	.	-41.9
O=C(N/N=C/c1c[nH]c2ccccc12)c1ccc2c(c1)OCCO2	48.3*	3.1	-49.3	-2.2	-43.0
Cc1c(-c2ccc(Cl)cc2)[n+](=O)c2c(n1[O-])CCCC2	-0.2	-1.6	39.5	-1.6	7.3
O=C1C=CC(=O)N1c1ccc(Sc2ccc([N+](=O)[O-])cc2)cc1	-0.6	.	81.9*	.	41.5
